For experiment [1], the target named is Casein kinase I isoform gamma-2 (Homo sapiens) (UniProt P78368). The note with it: at 1 µM.
For experiment [2], the target named is Casein kinase I isoform gamma-3 (Homo sapiens) (UniProt Q9Y6M4). The note with it: at 0.1 µM.
Experiment [3] has the same target. To be noted: at 1 µM.
Experiment [4] deals with Cyclin-dependent kinase 1 (Homo sapiens) (UniProt P06493). The note with it: at 0.1 µM.
For experiment [5] the target is unchanged. To be noted: at 1 µM.
For experiment [6], the target named is Cyclin-dependent kinase 2 (Homo sapiens) (UniProt P24941). To be noted: at 0.1 µM.
The target is the same in experiment [7]. To be noted: at 1 µM.
For experiment [8] the target is unchanged. The note with it: at 0.1 µM. This is another data set of the same source.
The target is the same in experiment [9]. The note with it: at 1 µM. This is another data set of the same source.
In experiment [10] the target is T1, CDK3/Cyclin E (Homo sapiens) (UniProt P24864+Q00526). The note with it: at 0.1 µM.
Experiment [11] has as its target T1, CDK3/Cyclin E (Homo sapiens). The note with it: at 1 µM.
In experiment [12] the target is Cyclin-dependent kinase 4 (Homo sapiens) (UniProt P11802). To be noted: at 0.1 µM.
Experiment [13] shares this target. The note with it: at 1 µM.
For experiment [14], the target named is Cyclin-dependent kinase 5 (Homo sapiens) (UniProt Q00535). To be noted: at 0.1 µM.
Experiment [15] has the same target. The note with it: at 1 µM.
The target in experiment [16] is Cyclin-dependent kinase 6 (Homo sapiens) (UniProt Q00534). The note with it: at 0.1 µM.
Experiment [17] has the same target. The note with it: at 1 µM.
Experiment [18] deals with Dual specificity protein kinase CLK2 (Homo sapiens) (UniProt P49760). The note with it: at 0.1 µM.
Experiment [19] has the same target. The note with it: at 1 µM.
The target of experiment [20] is Dual specificity protein kinase CLK3 (Homo sapiens) (UniProt P49761). The note with it: at 0.1 µM.
Dual specificity protein kinase CLK3 (Homo sapiens), sequence (P49761 whole entry, looked up): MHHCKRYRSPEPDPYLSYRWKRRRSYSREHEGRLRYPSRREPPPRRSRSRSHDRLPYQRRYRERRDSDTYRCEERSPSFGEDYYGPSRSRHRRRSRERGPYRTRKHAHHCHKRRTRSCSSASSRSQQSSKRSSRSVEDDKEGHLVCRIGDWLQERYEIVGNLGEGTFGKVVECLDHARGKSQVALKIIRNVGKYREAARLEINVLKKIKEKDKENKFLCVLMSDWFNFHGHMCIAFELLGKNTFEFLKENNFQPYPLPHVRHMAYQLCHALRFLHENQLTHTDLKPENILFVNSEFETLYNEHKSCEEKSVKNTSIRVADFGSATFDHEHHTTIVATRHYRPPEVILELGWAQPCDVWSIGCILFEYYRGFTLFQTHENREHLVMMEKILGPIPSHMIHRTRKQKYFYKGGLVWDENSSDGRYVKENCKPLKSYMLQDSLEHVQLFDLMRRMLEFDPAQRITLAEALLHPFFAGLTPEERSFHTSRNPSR

Casein kinase I isoform gamma-2 (Homo sapiens), sequence (P78368 whole entry, looked up, canonical isoform): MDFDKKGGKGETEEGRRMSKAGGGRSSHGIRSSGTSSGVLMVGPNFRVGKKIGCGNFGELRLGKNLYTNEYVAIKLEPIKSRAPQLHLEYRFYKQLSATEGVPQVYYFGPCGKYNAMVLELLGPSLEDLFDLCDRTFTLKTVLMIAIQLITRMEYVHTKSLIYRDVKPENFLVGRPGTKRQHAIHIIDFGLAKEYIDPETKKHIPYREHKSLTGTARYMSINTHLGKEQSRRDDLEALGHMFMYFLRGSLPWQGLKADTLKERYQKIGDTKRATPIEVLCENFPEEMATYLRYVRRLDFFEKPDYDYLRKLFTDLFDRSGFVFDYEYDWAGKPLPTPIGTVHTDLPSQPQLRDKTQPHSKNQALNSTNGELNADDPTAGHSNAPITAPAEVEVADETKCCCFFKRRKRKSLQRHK
Cyclin-dependent kinase 1 (Homo sapiens), sequence (P06493 whole entry, looked up): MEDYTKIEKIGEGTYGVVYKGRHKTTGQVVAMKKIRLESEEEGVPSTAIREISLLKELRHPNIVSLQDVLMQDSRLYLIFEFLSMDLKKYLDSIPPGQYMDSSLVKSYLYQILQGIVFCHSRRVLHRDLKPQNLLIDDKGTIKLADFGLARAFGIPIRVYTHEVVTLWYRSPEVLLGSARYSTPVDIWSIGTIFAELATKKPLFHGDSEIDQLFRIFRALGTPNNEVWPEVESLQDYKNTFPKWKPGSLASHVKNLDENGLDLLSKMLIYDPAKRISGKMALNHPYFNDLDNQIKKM
Dual specificity protein kinase CLK2 (Homo sapiens), sequence (P49760 whole entry, looked up): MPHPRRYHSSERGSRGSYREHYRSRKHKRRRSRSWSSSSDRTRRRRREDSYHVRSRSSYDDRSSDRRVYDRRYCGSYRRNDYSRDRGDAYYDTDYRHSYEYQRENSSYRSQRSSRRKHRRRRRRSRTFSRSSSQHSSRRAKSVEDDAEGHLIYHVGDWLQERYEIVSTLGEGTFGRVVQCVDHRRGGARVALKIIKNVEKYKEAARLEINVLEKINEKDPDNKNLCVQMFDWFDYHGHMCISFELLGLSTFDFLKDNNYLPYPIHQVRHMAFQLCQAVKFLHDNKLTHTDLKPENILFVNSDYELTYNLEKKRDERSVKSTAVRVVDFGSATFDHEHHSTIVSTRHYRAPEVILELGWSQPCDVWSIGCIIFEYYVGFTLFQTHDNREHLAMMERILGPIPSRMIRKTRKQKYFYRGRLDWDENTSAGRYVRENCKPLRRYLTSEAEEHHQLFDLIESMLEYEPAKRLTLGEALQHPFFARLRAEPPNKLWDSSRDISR
T1 sequence (P24864 whole entry, looked up): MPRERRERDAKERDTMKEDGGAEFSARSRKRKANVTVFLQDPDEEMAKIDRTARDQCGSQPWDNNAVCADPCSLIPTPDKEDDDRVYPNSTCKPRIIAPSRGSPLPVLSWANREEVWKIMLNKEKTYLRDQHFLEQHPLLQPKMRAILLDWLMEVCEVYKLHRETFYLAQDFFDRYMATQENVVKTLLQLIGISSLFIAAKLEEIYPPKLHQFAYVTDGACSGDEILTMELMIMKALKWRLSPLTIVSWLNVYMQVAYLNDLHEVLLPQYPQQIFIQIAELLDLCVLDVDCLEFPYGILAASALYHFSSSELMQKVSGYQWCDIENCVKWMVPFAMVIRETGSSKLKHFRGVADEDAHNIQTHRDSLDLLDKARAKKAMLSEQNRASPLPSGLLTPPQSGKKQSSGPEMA
T1 sequence (Q00526 whole entry, looked up): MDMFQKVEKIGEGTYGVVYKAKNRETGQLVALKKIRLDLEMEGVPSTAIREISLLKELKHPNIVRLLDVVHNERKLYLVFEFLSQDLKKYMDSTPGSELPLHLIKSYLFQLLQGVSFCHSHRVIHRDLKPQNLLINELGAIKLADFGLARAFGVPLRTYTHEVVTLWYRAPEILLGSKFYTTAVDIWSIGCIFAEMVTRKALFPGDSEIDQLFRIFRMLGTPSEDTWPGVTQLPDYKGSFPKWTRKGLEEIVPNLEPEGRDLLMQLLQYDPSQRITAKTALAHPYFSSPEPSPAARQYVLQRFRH
Cyclin-dependent kinase 4 (Homo sapiens), sequence (P11802 whole entry): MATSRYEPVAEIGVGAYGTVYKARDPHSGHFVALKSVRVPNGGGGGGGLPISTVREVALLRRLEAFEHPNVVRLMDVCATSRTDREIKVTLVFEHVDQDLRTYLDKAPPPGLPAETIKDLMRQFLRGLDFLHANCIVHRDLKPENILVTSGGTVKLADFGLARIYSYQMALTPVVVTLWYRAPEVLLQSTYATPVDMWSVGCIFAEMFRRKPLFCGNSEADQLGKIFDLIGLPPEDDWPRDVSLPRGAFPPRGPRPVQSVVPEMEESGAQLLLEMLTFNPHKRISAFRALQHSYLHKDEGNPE
Cyclin-dependent kinase 5 (Homo sapiens), sequence (Q00535 whole entry, looked up): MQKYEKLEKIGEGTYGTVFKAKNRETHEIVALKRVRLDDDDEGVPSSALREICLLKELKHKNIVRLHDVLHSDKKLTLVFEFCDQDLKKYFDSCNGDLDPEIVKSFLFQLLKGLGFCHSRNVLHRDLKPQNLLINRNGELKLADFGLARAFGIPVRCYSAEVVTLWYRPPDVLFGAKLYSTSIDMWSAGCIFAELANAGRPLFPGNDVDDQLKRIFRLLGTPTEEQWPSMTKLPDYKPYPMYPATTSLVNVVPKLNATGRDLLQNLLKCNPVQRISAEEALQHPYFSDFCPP
Casein kinase I isoform gamma-3 (Homo sapiens), sequence (Q9Y6M4 whole entry, looked up, canonical isoform): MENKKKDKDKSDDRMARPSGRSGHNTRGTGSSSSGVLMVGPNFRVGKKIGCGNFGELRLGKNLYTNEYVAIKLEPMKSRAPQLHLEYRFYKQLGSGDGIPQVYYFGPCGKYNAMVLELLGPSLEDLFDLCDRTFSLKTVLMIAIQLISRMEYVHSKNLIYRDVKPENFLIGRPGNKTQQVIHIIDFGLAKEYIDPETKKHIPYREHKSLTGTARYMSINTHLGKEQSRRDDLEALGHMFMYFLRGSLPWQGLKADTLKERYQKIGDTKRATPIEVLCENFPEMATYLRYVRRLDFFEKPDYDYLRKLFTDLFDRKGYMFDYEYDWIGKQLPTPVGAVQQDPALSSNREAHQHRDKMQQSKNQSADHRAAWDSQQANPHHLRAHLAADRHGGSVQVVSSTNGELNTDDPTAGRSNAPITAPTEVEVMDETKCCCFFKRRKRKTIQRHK
Cyclin-dependent kinase 6 (Homo sapiens), sequence (Q00534 whole entry): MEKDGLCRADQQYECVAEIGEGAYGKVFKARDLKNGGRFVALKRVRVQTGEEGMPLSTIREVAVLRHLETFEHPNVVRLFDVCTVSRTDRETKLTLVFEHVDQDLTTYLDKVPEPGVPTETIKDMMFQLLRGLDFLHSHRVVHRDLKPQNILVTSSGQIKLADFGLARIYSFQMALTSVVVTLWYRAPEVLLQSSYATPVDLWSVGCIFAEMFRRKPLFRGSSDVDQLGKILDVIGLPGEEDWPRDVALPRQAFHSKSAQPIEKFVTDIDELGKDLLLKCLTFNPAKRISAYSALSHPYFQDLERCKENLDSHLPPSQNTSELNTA

`CC(C)(CO)CNC(=O)c1ccc2c(c1)/C(=N/Nc1ccc(S(N)(=O)=O)cc1)C(=O)N2`: the inhibition in experiment [1] worked out at 3.6%; in [2], 1.31%; in experiment [3] it was 8.37%; in experiment [4] it was 37.2%; in [5] it was 74.8%; in [6] it was 87.3%. The inhibition in [7] was determined as 93.6%; in experiment [8], 68.4%; in experiment [9], 81.2%; in experiment [10] it was 48.5%; in experiment [11], 88.5%; in experiment [12], 13.6%. The inhibition in experiment [13] stood at 54.6%; in [14], 40.6%; in experiment [15], 75.1%; in experiment [16], 9.84%; in experiment [17], 59.1%; in experiment [18] it was 11.8%. Moreover, the inhibition is 61.9% in [19] and -0.48% in [20].

Consider `Cc1cccc(Nc2ncc(-c3ccccc3)o2)c1`, for which the inhibition in experiment [1] is 3.38%; in experiment [2], 2.18%; in [3], 2.99%; in experiment [4] it was 3.39%; in experiment [5] it was 5.05%; in [6] it was 4.32%. Further, the inhibition in [7] was 8.62%; in [8] it was 1.61%; in experiment [9], 9.01%; in experiment [10], -0.22%; in experiment [11] it was 4.71%; in experiment [12], 1.95%. In addition, the inhibition in experiment [13] is 5.69%; in experiment [14], 1.51%; in experiment [15], 7.89%; in experiment [16] it was -1.21%; in experiment [17], 11.3%; in [18], 1.65%. Besides, the results for the inhibition in experiment [19] and in experiment [20] were 4.78% and 1.1%, respectively.

For the compound `COc1ccc(-c2oc3ncnc(N)c3c2-c2ccc(NC(=O)Nc3cc(C(F)(F)F)ccc3F)cc2)cc1`, the inhibition in [1] came to 1.65%; in experiment [2], 0.82%; in experiment [3], 3.84%; in experiment [4] it was 0.92%; in experiment [5], 7.71%; in experiment [6], 1.73%. In addition, the inhibition in experiment [7] came to 28.1%; in [8], 4.28%; in [9], 28.8%; in [10], 4.83%; in experiment [11], 42.4%; in experiment [12], 3.09%. The inhibition in [13] was 5.04%; in experiment [14], 1.02%; in experiment [15], 4.32%; in experiment [16], 3.24%; in experiment [17] it was 3.67%; in experiment [18], 3.66%. Further, the inhibition in experiment [19] was 26.6%; in [20], 1.97%.

For `CCN1CCC(CC(=O)Nc2n[nH]c3nnc(-c4cccc(F)c4F)cc23)CC1`, the inhibition in experiment [1] was -0.19%; in experiment [2], -0.19%; in experiment [3] it was 1.47%; in [4], 1.67%; in experiment [5], 8.73%; in experiment [6], 2.71%. Moreover, the inhibition in experiment [7] came to 13.8%; in [8], 1.12%; in [9], 7.61%; in experiment [10], 0.16%; in [11], 2.37%; in experiment [12], 5.41%. In addition, the inhibition is 32.5% in experiment [13]; 1.05% in [14]; 7.07% in [15]; -1.17% in experiment [16]; 17.4% in experiment [17]; 5.35% in [18]. The inhibition in [19] is 29.9%; in [20] it was -0.51%.

Turning to `Fc1ccc(-c2nn3ncccc3c2-c2ccnc(Nc3ccc4c(c3)OCCO4)n2)cc1`, the inhibition in [1] was 61.6%; in [2], 23.9%; in [3] it was 76.1%; in experiment [4], 0.14%; in [5], 0.65%; in [6], 1.25%. The inhibition in experiment [7] was 3.7%; in experiment [8] it was 2.71%; in experiment [9], 2.76%; in experiment [10] it was 3.59%; in experiment [11], -2.65%; in experiment [12], 1.89%. Further, the inhibition is 1.86% in experiment [13]; 0.45% in experiment [14]; 0.21% in experiment [15]; -2.15% in experiment [16]; 2.72% in experiment [17]; 1.15% in experiment [18]. In addition, the inhibition in experiment [19] worked out at 1.21%; in experiment [20], 1.15%.

Take `COc1cc(N2CCN(C(C)C)CC2)ccc1Nc1nc(Nc2ccc(F)cc2C(N)=O)c2cc[nH]c2n1`: the inhibition was determined as 40.8% in [1]; 14.7% in experiment [2]; 59% in experiment [3]; 1.39% in experiment [4]; 1.85% in [5]; 2.71% in experiment [6]. In addition, the inhibition in experiment [7] was 0.03%; in experiment [8], 0.79%; in experiment [9], 0.42%; in experiment [10], -2.54%; in experiment [11], 0.34%; in experiment [12] it was 1.59%. The inhibition in [13] was 5.82%; in experiment [14], 0.74%; in experiment [15] it was 0.58%; in experiment [16], -2.83%; in [17] it was 2.77%; in experiment [18], 37.3%. Moreover, the inhibition in [19] was found to be 88.4%; in experiment [20], 1.64%.

As for `CC1=C(C(=O)Nc2cc(Cl)c3[nH]ncc3c2)C(c2ccc(C(F)(F)F)cc2)CC(=O)N1` (stereo not given), the inhibition in [1] is 3.61%; in [2], 1.59%; in experiment [3] it was 2.92%; in [4], -0.73%; in [5] it was 1.81%; in experiment [6], -0.94%. The inhibition in experiment [7] was found to be 9.38%; in experiment [8], 2.4%; in experiment [9], 7.57%; in experiment [10], 2.08%; in [11], 0.3%; in experiment [12], 2.42%. In addition, the inhibition was 3.48% in [13]; 0.48% in experiment [14]; 1.62% in experiment [15]; -4.7% in experiment [16]; -0.24% in experiment [17]; 1.17% in [18]. The values for the inhibition in [19] and in [20] were 4.84% and 1.15%, respectively.

As to `COc1cc2ncn(-c3cc(OCc4ccccc4C(F)(F)F)c(C(=O)N(C)C)s3)c2cc1OC`, the inhibition in experiment [1] was 0.02%; in experiment [2], -1.27%; in experiment [3], 0.6%; in experiment [4] it was 0.2%; in [5], 1.91%; in [6] it was 1.29%. Further, the inhibition in experiment [7] is -0.21%; in experiment [8] it was -0.22%; in experiment [9] it was 0.54%; in [10], 1.54%; in [11], -0.96%; in experiment [12], 1.04%. Also, the inhibition in [13] is 1.39%; in [14] it was 0.01%; in experiment [15], -0.22%; in experiment [16], -1.98%; in [17], -0.75%; in [18] it was -0.32%. Also, the inhibition in experiment [19] stood at 2.04%; in [20] it was 0.46%.

On to `CCCN(CCS(C)(=O)=O)Cc1ccc(-c2ccc3ncnc(Nc4ccc(OCc5cccc(F)c5)c(Cl)c4)c3c2)o1`, for which the inhibition in experiment [1] is 3.18%; in experiment [2] it was -1.08%; in experiment [3] it was 1.11%; in experiment [4], 2.23%; in [5] it was 8.04%; in [6] it was 0.78%. The inhibition in experiment [7] was -1.6%; in [8], 1.97%; in experiment [9], 7%; in experiment [10], 0.67%; in experiment [11], -1.26%; in experiment [12] it was 1.25%. In addition, the inhibition came out at 5.06% in experiment [13]; 2.08% in experiment [14]; 6.83% in [15]; 1.99% in experiment [16]; 7% in [17]; 1.46% in experiment [18]. Also, the inhibition was 0.75% in experiment [19] and 1.51% in experiment [20].

With `O=S(=O)(CCNCc1ccc(-c2ccc3ncnc(Nc4ccc(OCc5cccc(F)c5)c(Cl)c4)c3c2)o1)c1ccccc1`, the inhibition in [1] was 5.75%; in experiment [2], 4.59%; in experiment [3], 5.14%; in experiment [4], 0.29%; in [5] it was 1.65%; in [6], 2.32%. For the same compound, the inhibition in experiment [7] was 2.63%; in [8] it was 3.6%; in [9], 5.45%; in [10], 0.01%; in experiment [11] it was -1.98%; in [12] it was 4.84%. The inhibition stood at 5.57% in experiment [13]; 0.05% in experiment [14]; 1.21% in experiment [15]; 0.74% in experiment [16]; 2.65% in experiment [17]; 0.01% in experiment [18]. Further, the inhibition in [19] was found to be 1.31%; in experiment [20], 0.95%.

Source of the values: ChEMBL document CHEMBL1961873, “Compounds: GSK PKIS; Assays: Nanosyn kinase panel” (2012).
